Columns and labels:
Assay in all cases: log2 ratio of Biotin-Ahx-Ub-VS probe labelling (fragment/DMSO); higher = less target engagement (more negative = stronger competition), active = hit call of the paper (q ≤ 0.05, log2 ratio ≤ -1)
Details in all cases: compound concentration: 200 uM; treatment time: 3 h
USP42 = molecular target: T1, USP42 (UniProt Q9H9J4)
T1 sequence (whole entry): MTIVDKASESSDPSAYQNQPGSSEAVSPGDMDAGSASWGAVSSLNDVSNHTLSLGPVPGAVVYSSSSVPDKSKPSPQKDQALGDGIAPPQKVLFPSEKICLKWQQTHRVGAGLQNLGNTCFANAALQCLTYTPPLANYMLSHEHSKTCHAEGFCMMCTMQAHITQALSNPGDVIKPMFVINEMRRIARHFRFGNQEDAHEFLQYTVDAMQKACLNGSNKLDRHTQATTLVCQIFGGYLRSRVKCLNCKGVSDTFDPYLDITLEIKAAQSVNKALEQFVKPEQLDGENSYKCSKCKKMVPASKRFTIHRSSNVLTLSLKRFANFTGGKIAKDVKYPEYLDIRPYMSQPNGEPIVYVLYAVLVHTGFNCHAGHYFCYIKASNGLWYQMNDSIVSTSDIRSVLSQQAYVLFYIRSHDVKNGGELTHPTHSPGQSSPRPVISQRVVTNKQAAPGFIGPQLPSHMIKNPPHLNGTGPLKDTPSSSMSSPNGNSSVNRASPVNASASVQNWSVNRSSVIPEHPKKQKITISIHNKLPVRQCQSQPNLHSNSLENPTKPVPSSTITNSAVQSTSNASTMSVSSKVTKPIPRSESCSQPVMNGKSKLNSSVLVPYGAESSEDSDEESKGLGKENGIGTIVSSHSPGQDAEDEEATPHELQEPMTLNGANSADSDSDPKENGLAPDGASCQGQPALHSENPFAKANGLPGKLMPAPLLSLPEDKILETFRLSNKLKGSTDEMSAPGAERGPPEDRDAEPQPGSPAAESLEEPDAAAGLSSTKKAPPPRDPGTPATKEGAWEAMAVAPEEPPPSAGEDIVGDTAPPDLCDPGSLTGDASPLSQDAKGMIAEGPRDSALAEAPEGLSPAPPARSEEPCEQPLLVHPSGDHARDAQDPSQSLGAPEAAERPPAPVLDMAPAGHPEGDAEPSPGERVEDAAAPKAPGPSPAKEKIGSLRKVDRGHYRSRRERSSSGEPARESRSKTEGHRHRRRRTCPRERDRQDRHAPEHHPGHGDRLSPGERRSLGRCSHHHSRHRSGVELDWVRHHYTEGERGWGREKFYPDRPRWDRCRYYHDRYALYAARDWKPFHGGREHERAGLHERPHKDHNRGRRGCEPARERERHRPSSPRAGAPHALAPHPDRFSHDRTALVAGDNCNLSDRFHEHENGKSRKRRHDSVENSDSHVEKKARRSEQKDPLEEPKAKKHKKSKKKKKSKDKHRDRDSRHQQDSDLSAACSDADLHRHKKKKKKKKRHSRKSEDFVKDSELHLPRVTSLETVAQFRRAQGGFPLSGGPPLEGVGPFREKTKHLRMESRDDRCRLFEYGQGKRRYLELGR
How it was run: (§1)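 HEK293T lysate (495 µg per sample, in Tris/CHAPS/IGEPAL buffer with protease inhibitors) was exposed in triplicate for 3 h to fragment at 200 µM or to vehicle, then to Biotin-Ahx-Ub-VS at 0.5 µM final for 1 h. Labelled DUBs were enriched on NeutrAvidin, digested with LysC and trypsin, and analysed by diaPASEF LC-MS/MS. Spectronaut label-free quantities were normalised to the global median, and values are average log2 ratios of fragment over vehicle from an unpaired t-test. Only proteins with ≥2 unique peptides were used.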

USP46 = USP46 (UniProt P62068)
How it was run: as §1

USP47 = molecular target: T2, USP47 (UniProt Q96K76)
T2 sequence (whole entry): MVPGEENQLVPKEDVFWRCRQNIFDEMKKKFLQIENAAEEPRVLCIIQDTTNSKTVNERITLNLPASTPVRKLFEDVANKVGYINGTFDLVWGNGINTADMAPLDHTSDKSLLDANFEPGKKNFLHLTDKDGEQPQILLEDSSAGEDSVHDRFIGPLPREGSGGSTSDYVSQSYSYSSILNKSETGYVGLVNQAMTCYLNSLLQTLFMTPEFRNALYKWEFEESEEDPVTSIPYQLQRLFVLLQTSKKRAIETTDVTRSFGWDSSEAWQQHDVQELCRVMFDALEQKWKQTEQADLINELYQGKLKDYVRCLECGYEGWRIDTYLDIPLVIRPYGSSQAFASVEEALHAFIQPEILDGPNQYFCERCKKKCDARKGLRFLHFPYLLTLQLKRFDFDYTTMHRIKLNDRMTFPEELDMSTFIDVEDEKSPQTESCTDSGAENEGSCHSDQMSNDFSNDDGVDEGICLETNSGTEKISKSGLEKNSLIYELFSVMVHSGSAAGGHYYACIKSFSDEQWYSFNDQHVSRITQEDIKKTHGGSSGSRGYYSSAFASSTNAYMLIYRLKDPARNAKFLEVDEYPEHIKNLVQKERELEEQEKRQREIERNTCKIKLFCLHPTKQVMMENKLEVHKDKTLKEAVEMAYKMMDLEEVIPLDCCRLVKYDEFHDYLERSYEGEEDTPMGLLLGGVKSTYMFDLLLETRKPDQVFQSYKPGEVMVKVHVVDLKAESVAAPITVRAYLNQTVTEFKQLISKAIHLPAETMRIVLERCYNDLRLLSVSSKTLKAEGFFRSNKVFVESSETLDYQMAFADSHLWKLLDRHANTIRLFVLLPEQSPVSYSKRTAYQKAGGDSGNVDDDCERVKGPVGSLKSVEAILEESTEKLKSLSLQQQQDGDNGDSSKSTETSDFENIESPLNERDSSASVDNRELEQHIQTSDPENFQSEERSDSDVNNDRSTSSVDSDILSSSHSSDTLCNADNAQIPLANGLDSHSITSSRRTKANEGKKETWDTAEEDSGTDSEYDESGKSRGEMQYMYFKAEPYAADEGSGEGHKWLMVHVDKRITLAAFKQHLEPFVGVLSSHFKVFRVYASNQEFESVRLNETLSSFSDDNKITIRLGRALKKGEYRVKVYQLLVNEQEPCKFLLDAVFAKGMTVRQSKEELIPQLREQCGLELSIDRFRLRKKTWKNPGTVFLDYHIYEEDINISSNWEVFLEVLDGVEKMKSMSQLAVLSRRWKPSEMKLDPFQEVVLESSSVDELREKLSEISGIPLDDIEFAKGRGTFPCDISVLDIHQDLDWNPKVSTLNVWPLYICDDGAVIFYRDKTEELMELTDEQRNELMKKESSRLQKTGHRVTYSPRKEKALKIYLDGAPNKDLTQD
How it was run: as §1

USP48 = molecular target: T3, USP48 (UniProt Q86UV5)
T3 sequence (whole entry): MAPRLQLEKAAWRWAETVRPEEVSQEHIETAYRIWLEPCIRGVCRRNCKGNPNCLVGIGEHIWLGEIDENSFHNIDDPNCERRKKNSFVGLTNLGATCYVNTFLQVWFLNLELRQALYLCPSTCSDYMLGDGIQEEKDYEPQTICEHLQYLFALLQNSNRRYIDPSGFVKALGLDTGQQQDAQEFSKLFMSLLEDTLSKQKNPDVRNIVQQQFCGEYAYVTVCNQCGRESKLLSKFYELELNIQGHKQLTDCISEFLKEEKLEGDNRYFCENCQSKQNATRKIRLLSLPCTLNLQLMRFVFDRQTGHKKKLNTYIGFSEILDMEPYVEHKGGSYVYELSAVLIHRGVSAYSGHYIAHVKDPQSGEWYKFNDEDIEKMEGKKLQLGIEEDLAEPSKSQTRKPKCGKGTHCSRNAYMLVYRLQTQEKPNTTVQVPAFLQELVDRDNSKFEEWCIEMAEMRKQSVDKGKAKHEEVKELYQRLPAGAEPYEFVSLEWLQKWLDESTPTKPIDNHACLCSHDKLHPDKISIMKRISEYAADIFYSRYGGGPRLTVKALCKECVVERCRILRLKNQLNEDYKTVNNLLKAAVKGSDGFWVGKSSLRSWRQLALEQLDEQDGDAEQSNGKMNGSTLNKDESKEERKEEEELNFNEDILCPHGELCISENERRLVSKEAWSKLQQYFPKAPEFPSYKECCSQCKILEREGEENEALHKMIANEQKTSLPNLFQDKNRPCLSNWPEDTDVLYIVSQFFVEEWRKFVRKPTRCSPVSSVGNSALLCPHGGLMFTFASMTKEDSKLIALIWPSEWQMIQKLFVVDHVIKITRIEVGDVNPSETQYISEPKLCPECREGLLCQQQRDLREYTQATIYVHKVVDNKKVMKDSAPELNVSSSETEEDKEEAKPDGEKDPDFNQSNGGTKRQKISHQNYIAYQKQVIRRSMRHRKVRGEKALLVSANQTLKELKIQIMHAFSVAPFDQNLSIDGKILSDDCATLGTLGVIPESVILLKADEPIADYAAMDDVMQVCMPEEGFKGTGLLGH
How it was run: as §1

USP5 = molecular target: T4, USP5 (UniProt P45974)
T4 sequence (whole entry): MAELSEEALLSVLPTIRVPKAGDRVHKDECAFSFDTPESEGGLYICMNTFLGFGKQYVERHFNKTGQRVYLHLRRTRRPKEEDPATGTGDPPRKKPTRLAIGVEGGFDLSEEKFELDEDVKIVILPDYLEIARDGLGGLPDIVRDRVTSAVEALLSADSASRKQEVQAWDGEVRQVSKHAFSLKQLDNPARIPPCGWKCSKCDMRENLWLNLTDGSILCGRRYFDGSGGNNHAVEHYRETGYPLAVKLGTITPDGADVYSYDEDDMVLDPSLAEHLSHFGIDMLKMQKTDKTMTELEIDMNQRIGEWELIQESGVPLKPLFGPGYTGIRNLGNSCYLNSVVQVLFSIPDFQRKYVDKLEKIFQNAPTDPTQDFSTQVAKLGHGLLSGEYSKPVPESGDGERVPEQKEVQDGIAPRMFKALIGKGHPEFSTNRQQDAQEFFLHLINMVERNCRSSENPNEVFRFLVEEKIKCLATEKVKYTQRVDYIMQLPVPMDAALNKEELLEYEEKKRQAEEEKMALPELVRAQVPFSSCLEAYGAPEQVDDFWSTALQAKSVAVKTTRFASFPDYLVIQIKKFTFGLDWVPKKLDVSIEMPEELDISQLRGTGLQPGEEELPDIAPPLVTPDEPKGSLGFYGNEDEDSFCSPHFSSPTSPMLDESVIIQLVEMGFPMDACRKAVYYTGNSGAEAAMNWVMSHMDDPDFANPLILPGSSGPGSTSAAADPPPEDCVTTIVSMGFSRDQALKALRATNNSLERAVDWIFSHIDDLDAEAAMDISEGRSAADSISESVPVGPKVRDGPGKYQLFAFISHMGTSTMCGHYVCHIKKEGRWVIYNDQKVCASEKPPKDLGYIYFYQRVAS
How it was run: as §1

USP54 = USP54 (UniProt Q70EL1)
How it was run: as §1

USP7 = USP7 (UniProt Q93009)
How it was run: as §1

USP8 = molecular target: T5, USP8 (UniProt P40818)
T5 sequence (whole entry): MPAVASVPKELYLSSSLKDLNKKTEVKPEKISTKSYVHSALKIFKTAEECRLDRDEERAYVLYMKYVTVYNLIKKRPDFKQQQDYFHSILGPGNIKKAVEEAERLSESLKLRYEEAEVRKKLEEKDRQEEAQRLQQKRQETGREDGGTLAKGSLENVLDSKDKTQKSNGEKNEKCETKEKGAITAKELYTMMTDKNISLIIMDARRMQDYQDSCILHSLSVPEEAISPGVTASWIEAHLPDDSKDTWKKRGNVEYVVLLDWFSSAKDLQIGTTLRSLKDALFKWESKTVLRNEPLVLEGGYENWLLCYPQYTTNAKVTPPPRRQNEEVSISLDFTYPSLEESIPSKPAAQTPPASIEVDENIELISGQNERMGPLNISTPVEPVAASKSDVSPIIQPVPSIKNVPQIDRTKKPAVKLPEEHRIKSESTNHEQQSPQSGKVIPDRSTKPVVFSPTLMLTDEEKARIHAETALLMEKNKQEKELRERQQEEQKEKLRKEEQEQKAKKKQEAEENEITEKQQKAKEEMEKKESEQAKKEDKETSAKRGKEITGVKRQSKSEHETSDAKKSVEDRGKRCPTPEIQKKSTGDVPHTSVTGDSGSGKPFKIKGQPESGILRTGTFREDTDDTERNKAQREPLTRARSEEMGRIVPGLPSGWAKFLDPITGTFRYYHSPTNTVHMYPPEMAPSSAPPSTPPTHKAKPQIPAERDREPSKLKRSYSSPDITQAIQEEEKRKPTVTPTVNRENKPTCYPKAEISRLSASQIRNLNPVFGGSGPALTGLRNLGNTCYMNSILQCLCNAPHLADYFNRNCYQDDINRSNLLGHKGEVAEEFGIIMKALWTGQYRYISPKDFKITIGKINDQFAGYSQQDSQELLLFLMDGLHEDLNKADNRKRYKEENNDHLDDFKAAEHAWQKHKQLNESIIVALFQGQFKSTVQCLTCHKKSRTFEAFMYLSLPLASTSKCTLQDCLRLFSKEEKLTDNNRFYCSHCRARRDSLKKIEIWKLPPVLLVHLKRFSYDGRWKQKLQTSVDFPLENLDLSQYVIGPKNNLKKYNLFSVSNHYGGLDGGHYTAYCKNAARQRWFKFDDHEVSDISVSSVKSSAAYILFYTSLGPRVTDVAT
How it was run: as §1

USP9X = USP9X (UniProt Q93008)
How it was run: as §1

UniProt O00487 = molecular target: UniProt O00487
How it was run: as §1

Measured: log2 ratio of Biotin-Ahx-Ub-VS probe labelling

Chain of USP9X (Q93008 whole entry): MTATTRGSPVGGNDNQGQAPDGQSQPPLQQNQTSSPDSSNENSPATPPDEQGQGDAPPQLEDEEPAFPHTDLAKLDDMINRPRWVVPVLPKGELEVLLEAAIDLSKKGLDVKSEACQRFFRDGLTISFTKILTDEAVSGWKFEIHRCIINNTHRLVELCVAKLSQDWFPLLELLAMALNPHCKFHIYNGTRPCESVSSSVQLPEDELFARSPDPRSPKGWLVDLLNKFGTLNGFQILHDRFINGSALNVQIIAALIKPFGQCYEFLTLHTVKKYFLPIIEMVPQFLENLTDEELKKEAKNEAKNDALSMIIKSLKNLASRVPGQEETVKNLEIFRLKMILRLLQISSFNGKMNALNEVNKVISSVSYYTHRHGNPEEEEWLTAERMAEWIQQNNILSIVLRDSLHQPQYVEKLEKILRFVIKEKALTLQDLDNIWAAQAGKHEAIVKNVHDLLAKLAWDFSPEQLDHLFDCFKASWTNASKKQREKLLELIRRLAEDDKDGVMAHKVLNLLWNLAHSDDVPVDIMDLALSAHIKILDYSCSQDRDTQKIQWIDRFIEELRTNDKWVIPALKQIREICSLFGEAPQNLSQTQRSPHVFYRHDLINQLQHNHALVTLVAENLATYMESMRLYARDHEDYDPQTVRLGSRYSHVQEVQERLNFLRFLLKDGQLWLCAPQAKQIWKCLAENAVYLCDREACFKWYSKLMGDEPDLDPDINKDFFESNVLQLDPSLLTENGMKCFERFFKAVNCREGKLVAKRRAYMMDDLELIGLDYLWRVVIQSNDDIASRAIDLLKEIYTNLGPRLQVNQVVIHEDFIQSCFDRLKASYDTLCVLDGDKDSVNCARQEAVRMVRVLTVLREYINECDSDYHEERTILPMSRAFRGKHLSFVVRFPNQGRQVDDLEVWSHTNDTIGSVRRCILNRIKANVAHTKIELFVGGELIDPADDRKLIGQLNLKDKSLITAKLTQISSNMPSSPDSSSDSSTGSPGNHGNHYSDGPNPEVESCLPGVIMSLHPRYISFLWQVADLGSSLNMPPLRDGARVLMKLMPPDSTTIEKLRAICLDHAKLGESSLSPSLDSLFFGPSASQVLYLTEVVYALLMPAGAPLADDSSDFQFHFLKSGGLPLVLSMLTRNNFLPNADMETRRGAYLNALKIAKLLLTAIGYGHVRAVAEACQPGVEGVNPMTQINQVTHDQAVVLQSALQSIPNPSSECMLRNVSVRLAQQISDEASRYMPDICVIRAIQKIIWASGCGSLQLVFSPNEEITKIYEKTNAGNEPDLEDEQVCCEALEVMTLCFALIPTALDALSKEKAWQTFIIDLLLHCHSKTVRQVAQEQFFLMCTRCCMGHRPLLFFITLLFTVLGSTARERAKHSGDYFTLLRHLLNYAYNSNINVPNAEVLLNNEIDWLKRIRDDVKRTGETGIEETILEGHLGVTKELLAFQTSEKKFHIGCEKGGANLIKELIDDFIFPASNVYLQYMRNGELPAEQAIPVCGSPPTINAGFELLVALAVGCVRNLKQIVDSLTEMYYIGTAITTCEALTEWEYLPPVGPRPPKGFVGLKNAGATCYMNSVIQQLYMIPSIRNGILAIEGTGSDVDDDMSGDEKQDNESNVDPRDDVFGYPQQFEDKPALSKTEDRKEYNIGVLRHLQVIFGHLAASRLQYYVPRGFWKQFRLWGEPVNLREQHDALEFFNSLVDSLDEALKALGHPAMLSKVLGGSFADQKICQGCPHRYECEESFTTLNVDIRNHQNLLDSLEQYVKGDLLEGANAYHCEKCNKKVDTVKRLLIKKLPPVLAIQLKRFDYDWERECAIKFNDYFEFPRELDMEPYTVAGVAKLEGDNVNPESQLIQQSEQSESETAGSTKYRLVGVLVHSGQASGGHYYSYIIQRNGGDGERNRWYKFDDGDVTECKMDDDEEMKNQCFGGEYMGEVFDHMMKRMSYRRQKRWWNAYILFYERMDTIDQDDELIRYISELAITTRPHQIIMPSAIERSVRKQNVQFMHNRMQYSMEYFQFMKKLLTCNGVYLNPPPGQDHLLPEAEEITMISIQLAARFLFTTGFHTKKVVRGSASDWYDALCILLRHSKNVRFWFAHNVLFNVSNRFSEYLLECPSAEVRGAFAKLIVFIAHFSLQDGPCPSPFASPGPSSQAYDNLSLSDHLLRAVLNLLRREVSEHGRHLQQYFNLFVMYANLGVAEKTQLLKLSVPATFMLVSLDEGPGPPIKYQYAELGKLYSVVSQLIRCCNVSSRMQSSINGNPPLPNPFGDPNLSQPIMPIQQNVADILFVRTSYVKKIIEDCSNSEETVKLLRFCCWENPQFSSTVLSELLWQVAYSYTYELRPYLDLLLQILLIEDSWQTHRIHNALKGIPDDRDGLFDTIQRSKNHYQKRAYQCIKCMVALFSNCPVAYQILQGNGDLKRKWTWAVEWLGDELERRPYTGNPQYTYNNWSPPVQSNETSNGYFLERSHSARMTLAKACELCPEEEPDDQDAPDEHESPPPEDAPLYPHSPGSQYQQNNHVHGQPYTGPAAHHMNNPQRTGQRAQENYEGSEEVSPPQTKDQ
Chain of USP7 (Q93009 whole entry, looked up): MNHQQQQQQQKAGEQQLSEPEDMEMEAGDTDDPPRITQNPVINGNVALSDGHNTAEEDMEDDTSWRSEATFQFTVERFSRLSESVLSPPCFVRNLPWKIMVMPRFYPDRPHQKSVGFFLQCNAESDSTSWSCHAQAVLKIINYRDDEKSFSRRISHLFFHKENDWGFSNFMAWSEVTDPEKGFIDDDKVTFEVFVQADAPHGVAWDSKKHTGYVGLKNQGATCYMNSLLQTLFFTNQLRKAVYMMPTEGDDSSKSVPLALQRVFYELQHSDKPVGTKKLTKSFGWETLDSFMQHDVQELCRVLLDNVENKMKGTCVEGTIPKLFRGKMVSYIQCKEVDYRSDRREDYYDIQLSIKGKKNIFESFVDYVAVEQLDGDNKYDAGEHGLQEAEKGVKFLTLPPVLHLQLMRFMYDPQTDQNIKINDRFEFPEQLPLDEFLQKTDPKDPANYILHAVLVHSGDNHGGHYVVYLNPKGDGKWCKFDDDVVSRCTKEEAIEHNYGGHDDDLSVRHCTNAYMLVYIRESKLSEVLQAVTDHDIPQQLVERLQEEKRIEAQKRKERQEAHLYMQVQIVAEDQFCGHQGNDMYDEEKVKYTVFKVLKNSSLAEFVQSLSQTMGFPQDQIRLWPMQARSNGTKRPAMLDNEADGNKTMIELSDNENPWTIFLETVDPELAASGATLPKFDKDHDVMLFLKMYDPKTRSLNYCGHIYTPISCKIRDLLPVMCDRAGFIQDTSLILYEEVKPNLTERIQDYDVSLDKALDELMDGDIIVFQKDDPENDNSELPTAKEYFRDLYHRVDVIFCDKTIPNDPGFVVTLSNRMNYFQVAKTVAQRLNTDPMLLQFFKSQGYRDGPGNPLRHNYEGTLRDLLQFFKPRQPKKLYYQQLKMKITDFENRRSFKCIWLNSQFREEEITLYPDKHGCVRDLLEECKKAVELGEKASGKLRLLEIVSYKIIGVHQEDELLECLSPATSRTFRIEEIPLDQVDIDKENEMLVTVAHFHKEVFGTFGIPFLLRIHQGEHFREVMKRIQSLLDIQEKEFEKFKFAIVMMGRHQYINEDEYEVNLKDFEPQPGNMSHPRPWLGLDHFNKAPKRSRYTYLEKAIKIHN
Chain of USP46 (P62068 whole entry): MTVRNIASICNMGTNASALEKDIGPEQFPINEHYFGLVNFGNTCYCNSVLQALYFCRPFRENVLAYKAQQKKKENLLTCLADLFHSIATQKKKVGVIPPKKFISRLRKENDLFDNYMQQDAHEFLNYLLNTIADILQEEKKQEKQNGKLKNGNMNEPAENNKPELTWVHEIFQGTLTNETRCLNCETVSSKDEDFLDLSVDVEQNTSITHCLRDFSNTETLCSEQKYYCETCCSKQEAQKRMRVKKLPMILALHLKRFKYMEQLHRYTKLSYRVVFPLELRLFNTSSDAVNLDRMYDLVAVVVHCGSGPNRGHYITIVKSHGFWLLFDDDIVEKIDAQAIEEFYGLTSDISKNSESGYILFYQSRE
Chain of UniProt O00487 (O00487 whole entry): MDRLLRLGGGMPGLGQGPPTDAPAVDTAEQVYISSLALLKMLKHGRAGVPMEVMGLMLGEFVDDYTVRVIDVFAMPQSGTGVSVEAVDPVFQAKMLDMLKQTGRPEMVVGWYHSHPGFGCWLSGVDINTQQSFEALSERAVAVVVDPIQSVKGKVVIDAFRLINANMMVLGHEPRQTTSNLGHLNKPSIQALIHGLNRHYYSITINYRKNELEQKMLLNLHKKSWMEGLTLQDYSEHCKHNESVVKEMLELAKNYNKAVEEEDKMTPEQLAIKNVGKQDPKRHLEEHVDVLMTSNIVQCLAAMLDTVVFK

Cc1cnc2[nH]cc(CCNC(=O)CCl)c2c1
inactive: USP42 0.34 | USP46 -0.0833 | USP47 -0.00951 | USP48 0.00232 | USP5 -0.115 | USP54 0.181 | USP7 -0.0122 | USP8 -0.428 | USP9X -0.0941 | UniProt O00487 0.0974
